Holding throughout (type): functional
For experiment [1], the system named is Plasmodium falciparum. As to the kind of experiment: GSK_TCMDC: Inhibition of Plasmodium falciparum 3D7 in whole red blood cells, using parasite LDH activity as an index of growth. Test compounds present at 2uM.
For experiment [2], the system named is Plasmodium falciparum. As to the kind of experiment: GSK_TCMDC: Inhibition of Plasmodium falciparum Dd2 in whole red blood cells, using parasite LDH activity as an index of growth. Test compounds present at 2uM.
A further experiment deals with HepG2. As to the kind of experiment: GSK_TCMDC: Percent inhibition of human HepG2 cell line. Test compounds present at 10uM.

Several values for one entry are separate records, joined by “and”; a condition that tells them apart may be missing. Equal values may be shown once.

As usually defined, the Inhibition is the change of the read-out against control, counted positive when it falls. Take `Br.CCCCCCCSc1ccc(CC(C)NCC(O)c2cccc(Cl)c2)cc1` (stereo unspecified): the figures for the Inhibition in the experiment on Plasmodium falciparum [1], with Plasmodium falciparum [2] and with HepG2 were 100%, 99% and 94%, respectively.

As to `Cc1[nH]c2ccccc2c1C1=CCN(CCN2CCCc3c(Br)cccc3C2=O)CC1`, the Inhibition stood at 95% with Plasmodium falciparum [1], 90% in the experiment on Plasmodium falciparum [2] and 10% with HepG2.

`CCN(CC)CCCC(C)Nc1ccnc2cc(Cl)ccc12.O=P(O)(O)O.O=P(O)(O)O` (stereo unspecified) [CHLOROQUINE PHOSPHATE]: the Inhibition in the experiment with Plasmodium falciparum [1] amounted to 100%.

Regarding `COc1ccc(C[C@H]2NC[C@H](O)[C@H]2OC(C)=O)cc1` [ANISOMYCIN], the values for the Inhibition in the experiment with Plasmodium falciparum [1], in the experiment with Plasmodium falciparum [2] and in the experiment on HepG2 were 100%, 98% and 39%, respectively.

With `O=C(Nc1cc(C(F)(F)F)cc(C(F)(F)F)c1)NC1CCC(CN2CCC(c3c[nH]c4ccccc34)CC2)CC1` (stereo unspecified), the Inhibition in the experiment with Plasmodium falciparum [1] is 97% and 100%; in the experiment with Plasmodium falciparum [2], 98% and 72%.

In the case of `CN1CC=C(c2c[nH]c3ccc(C(=O)c4nccs4)cc23)CC1`, the figures for the Inhibition with Plasmodium falciparum [1] and in the experiment on Plasmodium falciparum [2] were 89% and 73%, respectively.

With `CCC1=C[C@@H]2CN(C1)Cc1c([nH]c3ccccc13)[C@@](C(=O)OC)(c1cc3c(cc1OC)N(C)[C@H]1[C@@](O)(C(=O)OC)[C@H](O)[C@]4(CC)C=CCN5CC[C@]31[C@@H]54)C2.O=S(=O)(O)O`, the Inhibition with Plasmodium falciparum [1] came to 98%; in the experiment on Plasmodium falciparum [2], 99%.

Regarding `CCC(C)(C)NC(C)C(O)c1ccc(C(F)(F)F)cc1.Cl` (stereo unspecified), the Inhibition in the experiment with Plasmodium falciparum [1] came out at 97%; with Plasmodium falciparum [2], 90%.

Turning to `CN(c1cc(NC(=O)c2ccc(F)cc2)ccn1)C1CCN(Cc2ccc(C#N)cc2)CC1.O=C(O)C(F)(F)F`, the Inhibition in the experiment on Plasmodium falciparum [1] is given as 87%; in the experiment with Plasmodium falciparum [2], 54%; with HepG2, 13%.

As to `N=C(N)NC(=O)Nc1ccc([N+](=O)[O-])c(Cl)c1`, the Inhibition is reported as 90% in the experiment with Plasmodium falciparum [1] and 12% in the experiment on Plasmodium falciparum [2].

For `COC(=O)c1ccc(CC(C)NCC(O)c2cccc(OCc3ccccc3)c2)cc1.Cl` (stereo unspecified), the Inhibition in the experiment on Plasmodium falciparum [1] is on record as 86%; in the experiment on Plasmodium falciparum [2], 37%; in the experiment with HepG2, 11%.

`CC(C)CNCc1ccc(-c2ccc(CN(C(=O)NC3CCCCC3)C3CCN(Cc4ccccc4)CC3)cc2)cc1.O=C(O)C(F)(F)F`: the results for the Inhibition with Plasmodium falciparum [1], in the experiment with Plasmodium falciparum [2] and in the experiment with HepG2 were 100%, 88% and 39%, respectively.

Consider `CC(Cc1ccc(OCCCCOc2ccccc2)cc1)NCCCc1nc2ccccc2[nH]1` (stereo unspecified), for which the Inhibition is 97% in the experiment on Plasmodium falciparum [1], 67% in the experiment on Plasmodium falciparum [2] and 99% in the experiment with HepG2.

For the compound `CC(Cc1ccc(OCCOc2ccccc2)cc1)NCC(O)c1cccc(Cl)c1` (stereo unspecified), the Inhibition in the experiment with Plasmodium falciparum [1] stood at 99%; in the experiment with Plasmodium falciparum [2], 99%; in the experiment on HepG2, 12%.

Consider `C#CCOc1ccc(CC(C)NCC(O)c2cccc(C(F)(F)F)c2)cc1` (stereo unspecified), for which the Inhibition in the experiment on Plasmodium falciparum [1] was 93% and 90%; with Plasmodium falciparum [2], 84% and 74%.

Consider `O=C(/C=C/c1ccc(Cl)c(Cl)c1)NC1CCC(CN2CCC(c3c[nH]c4cc(C(F)(F)F)ccc34)CC2)CC1` (stereo unspecified), for which the Inhibition is 100% and 98% in the experiment on Plasmodium falciparum [1]; 38% and 85% in the experiment with Plasmodium falciparum [2].

For `COc1ccc(C(=O)c2ccc3[nH]cc(C4=CCN(C)CC4)c3c2)cc1`, the Inhibition came to 88% in the experiment on Plasmodium falciparum [1] and 55% in the experiment on Plasmodium falciparum [2].

In the case of `CC[C@H]1CN2CC[C@H]1C[C@H]2[C@H](O)c1cc(-c2ccccc2C)nc2ccc(OC)cc12.Cl`, the Inhibition in the experiment on Plasmodium falciparum [1] is recorded as 100%; with Plasmodium falciparum [2], 98%; in the experiment on HepG2, 16%.

For the compound `CCN(Cc1ccccc1)CC(O)c1ccc(Cl)c(Cl)c1.Cl` (stereo unspecified), the figures for the Inhibition in the experiment on Plasmodium falciparum [1], in the experiment with Plasmodium falciparum [2] and in the experiment on HepG2 were 96%, 71% and 2%, respectively.

In the case of `COCCNCc1ccc(-c2cccc(CN(C(=O)CCC3CCCC3)C3CCN(Cc4ccccc4)CC3)c2)cc1.O=C(O)C(F)(F)F`, the Inhibition in the experiment with Plasmodium falciparum [1] turned out to be 91%; with Plasmodium falciparum [2] it was 86%; with HepG2 it was 50%.

With `CSc1nccc(-c2ccc(S(=O)(=O)NC3CCC(CN4CCC(c5c[nH]c6ccccc56)CC4)CC3)s2)n1` (stereo unspecified), the Inhibition in the experiment on Plasmodium falciparum [1] is 100%; with Plasmodium falciparum [2], 33% and 67%; in the experiment on HepG2, 61% and 36%.

For `CC(C)CNCc1cccc(-c2cccc(CN(C(=O)Nc3ccccc3)C3CCN(Cc4ccccc4)CC3)c2)c1.O=C(O)C(F)(F)F`, the Inhibition in the experiment on Plasmodium falciparum [1] came to 100%; in the experiment with Plasmodium falciparum [2], 89%; in the experiment with HepG2, 31%.

`COC(=O)c1ccc(C[C@@H](C)NC[C@H](O)c2cccc(C(F)(F)F)c2)cc1.Cl`: the results for the Inhibition with Plasmodium falciparum [1], with Plasmodium falciparum [2] and in the experiment on HepG2 were 97%, 93% and 1%, respectively.

Regarding `O=C(/C=C/c1ccc(Cl)c(Cl)c1)NC1CCC(CN2CCC(c3c[nH]c4cc(O)ccc34)CC2)CC1` (stereo unspecified), the Inhibition is 100% with Plasmodium falciparum [1], 98% in the experiment on Plasmodium falciparum [2] and 18% in the experiment with HepG2.

`CC(=O)C1(c2ccccc2)CCN(CCC2(c3ccc(Cl)c(Cl)c3)CN(C(=O)C3CCCCC3)CCO2)CC1` (stereo unspecified): the Inhibition in the experiment with Plasmodium falciparum [1] was found to be 100%; with Plasmodium falciparum [2] it was 99%; in the experiment with HepG2 it was 3%.

`CCCCCc1cc(O)c2c(c1)OC(C)(C)c1ccncc1-2.Cl`: the Inhibition with Plasmodium falciparum [1] is on record as 99%; in the experiment with Plasmodium falciparum [2], 57%; in the experiment on HepG2, 0%.

As for `Cl.O=C(/C=C/c1ccc(Cl)c(Cl)c1)NC1C2CCC1CC(CN1CCC(c3c[nH]c4ccccc34)CC1)C2` (stereo unspecified), the Inhibition with Plasmodium falciparum [1] is recorded as 100%; in the experiment on Plasmodium falciparum [2], 100%; in the experiment with HepG2, 31%.

As for `COc1ccc(CN2CCN(CCOC(c3ccccc3)c3ccc(Cl)cc3)CC2)c(O)c1` (stereo unspecified), the Inhibition amounted to 99% with Plasmodium falciparum [1], 98% in the experiment on Plasmodium falciparum [2] and 12% in the experiment with HepG2.

On to `CCCc1cc(O)c2c3c(c(=O)oc2c1)CN(C)CC3`, for which the Inhibition with Plasmodium falciparum [1] was 98%; in the experiment with Plasmodium falciparum [2], 50%; in the experiment with HepG2 it was 12%.

On to `Oc1ccc2[nH]cc(C3=CCN(Cc4ccccc4)CC3)c2c1`, for which the results for the Inhibition in the experiment with Plasmodium falciparum [1], in the experiment with Plasmodium falciparum [2] and in the experiment on HepG2 were 94%, 67% and 1%, respectively.

Consider `COC(=O)c1ccc(CC(C)NCC(O)c2cc(Cl)c(N)c(Cl)c2)cc1` (stereo unspecified), for which the Inhibition with Plasmodium falciparum [1] was determined as 91%; with Plasmodium falciparum [2] it was 66%; in the experiment on HepG2 it was 0%.

On to `C=C[C@H]1CN2CC[C@H]1C[C@H]2[C@H](O)c1ccnc2ccccc12` [CINCHONIDINE], for which the Inhibition in the experiment on Plasmodium falciparum [1] worked out at 100%; with Plasmodium falciparum [2], 3%; in the experiment on HepG2, 9%.

Values taken from ChEMBL document CHEMBL1157539, “Thousands of chemical starting points for antimalarial lead identification” (Nature, 2010).
